According to publication PMC4336329 (PLoS ONE, 2015):
Out of some 310,000 compounds screened, about 14,000 (4.5%) showed an effect of 50% or more. The effect is printed as a negative number. The sample as a whole holds a higher share of strong results than the screen did.

biological target: human ether-à-go-go-related gene (hERG) potassium channel (human, UniProt Q12809); assay: primary screen, population patch clamp on CHO cells stably expressing hERG; higher = less effect of the substance
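Note: peak tail current of the secondary pulse compared with the same well before compound.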

Sequence of human ether-à-go-go-related gene (hERG) potassium channel (Q12809 whole entry, looked up): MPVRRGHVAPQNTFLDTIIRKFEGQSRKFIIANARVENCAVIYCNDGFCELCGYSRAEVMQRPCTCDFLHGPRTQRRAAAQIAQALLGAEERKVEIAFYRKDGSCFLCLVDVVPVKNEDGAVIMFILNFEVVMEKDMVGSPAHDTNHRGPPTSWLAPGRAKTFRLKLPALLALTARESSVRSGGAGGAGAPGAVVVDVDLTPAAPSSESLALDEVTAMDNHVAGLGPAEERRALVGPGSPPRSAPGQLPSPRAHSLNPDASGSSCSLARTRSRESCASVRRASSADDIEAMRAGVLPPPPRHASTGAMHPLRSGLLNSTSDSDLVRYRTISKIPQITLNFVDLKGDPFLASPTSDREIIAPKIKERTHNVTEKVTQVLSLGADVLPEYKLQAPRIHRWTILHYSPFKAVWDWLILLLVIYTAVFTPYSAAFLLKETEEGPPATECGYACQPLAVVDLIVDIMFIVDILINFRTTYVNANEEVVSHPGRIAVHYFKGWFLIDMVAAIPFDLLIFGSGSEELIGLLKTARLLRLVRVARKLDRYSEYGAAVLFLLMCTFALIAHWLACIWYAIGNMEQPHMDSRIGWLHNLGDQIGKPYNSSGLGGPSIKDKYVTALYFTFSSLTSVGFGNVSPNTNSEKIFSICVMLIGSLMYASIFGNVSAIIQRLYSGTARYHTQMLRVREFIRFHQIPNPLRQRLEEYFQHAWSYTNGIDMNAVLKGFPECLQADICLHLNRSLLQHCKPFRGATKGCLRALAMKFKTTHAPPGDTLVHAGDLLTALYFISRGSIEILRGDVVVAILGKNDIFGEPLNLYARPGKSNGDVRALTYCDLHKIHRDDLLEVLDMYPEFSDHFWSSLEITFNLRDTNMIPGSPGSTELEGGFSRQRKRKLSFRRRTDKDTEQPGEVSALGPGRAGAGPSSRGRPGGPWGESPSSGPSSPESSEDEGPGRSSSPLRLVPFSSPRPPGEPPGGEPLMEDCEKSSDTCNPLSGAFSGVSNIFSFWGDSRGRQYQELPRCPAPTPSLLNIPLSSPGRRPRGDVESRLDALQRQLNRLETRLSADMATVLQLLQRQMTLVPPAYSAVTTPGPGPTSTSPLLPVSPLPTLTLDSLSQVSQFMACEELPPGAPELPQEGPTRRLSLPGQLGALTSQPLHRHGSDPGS

SMILES | hERG current change (%, negative = inhibition) at 10uM
COC(=O)c1sc(NC(=O)COc2ccc(OC)cc2)nc1C | 6.37%
CC(=O)c1cccc(CN2CCC(C(=O)Nc3cccc(-c4ccn[nH]4)c3)CC2)c1 | -3.45%
CCOC(=O)C1=C(C)N(C)C(=S)NC1c1cc(OC)ccc1OC (stereo not shown) | 3.73%
COc1cc2c(cc1OC)CN(C(=O)C(C)(C)C)CC2 | 17.6%
COc1ccc(NS(=O)(=O)c2cccc(C(=O)NCC(c3ccccc3OC)N3CCCC3)c2)cc1 (stereo not shown) | -55.4%
Cc1ccc(-n2nc(C)c3c(C)c(CCC(=O)Nc4ccc(CN5CCCC5)cc4)c(C)nc32)cc1 | -60.2%
O=C(CSc1cccc2cccnc12)N1CCCC1 | 12%
CCNC(=S)N/N=C(\C)c1ccc2c(c1)OCCO2 | 13.4%
O=C(C1CCCC1)N1CCCC(Nc2ccc(F)cc2)C1 (stereo not shown) | -37.2%
CCC1CCCCN1CC(=O)c1c(C)[nH]c2ccccc12 (stereo not shown) | -27.4%
O=C(NCCC1CCCCN1S(=O)(=O)c1cccs1)C(=O)Nc1cccc(F)c1 (stereo not shown) | -50.1%
COc1cccc(C(=O)NC2CCSC2=O)c1 (stereo not shown) | 23.8%
Cc1ccccc1Cn1cc(NC(=O)CCCn2nc([N+](=O)[O-])cc2C)cn1 | -7.52%
Cc1cc(C(=O)N2CCN(c3ccc(C(F)(F)F)cn3)CC2)c(C)o1 | -21.4%
O=C(C1CCCCC1)N1CCCC(c2nc3c(nnn3Cc3ccccc3)c(=O)[nH]2)C1 (stereo not shown) | -8.73%
CCCCn1nnnc1SCC(=O)Nc1ccc(C)cc1 | 2.26%
Cc1cc(S(=O)(=O)n2cnc3cc([N+](=O)[O-])ccc32)ccc1Cl | -2.69%
S=c1[nH]nc(COc2ccccc2)n1/N=C/C=C/c1ccco1 | 3.42%
CCOc1ccc(S(=O)(=O)N2CCOCC2)cc1NC(=O)CSCc1ccc(C)cc1 | -53.2%
COC(=O)c1ccc(CC(=O)c2c(C)cc(O)cc2O)o1 | 0.801%
CN(C1CCCCC1)S(=O)(=O)c1cccc(C(=O)OCC(=O)NC2CCCc3ccccc32)c1 (stereo not shown) | -13.9%
O=C(COc1ccccc1)NCCc1nc2ccccc2[nH]1 | -6.21%

SMILES | hERG current change (%, negative = inhibition) at 10uM
C[C@H](NC(=O)c1nc[nH]c1C(=O)N(C)Cc1ccccc1)C(=O)OC(C)(C)C | 5.67%
COc1cnc(SCc2c(Cl)cccc2Cl)nc1Cl | -1.4%
O=C(Nc1cc(-c2nc3ccccc3s2)ccc1Cl)c1ccc2c(c1)OCO2 | 7.51%
Cc1cccc(-n2nnc(C(=O)NCc3ccccn3)c2N)c1 | 0.598%
Cc1ccc(C)c(CN2CCC(CNC(=O)Nc3cccc(Cl)c3C)CC2)c1 | -43.1%
CCOc1ccc(NC(=S)NC(=O)Cc2ccccc2)cc1 | 25.5%
Cc1ccc(S(=O)(=O)N2CCC(=O)N(C(COCc3ccc(Cl)cc3)C(C)C)CC2)cc1 (stereo not shown) | -51.7%
O=C(c1cc(-c2cccs2)nc2ccccc12)N1CCN(S(=O)(=O)c2ccccc2)CC1 | -5.65%
Cc1ccccc1CNC(=O)CC1C(=O)NCCN1CC1CCCCC1 (stereo not shown) | 6.33%
COc1ccc(C)cc1Cn1nnc2ccccc21 | -4.34%
O=C(CN1CCCCC1)NNc1nc(-c2ccccc2)c2cc(Cl)ccc2n1 | -58%
O=C(c1cccc(Cl)c1)C1CCCN(Cc2ccon2)C1 (stereo not shown) | -26.3%
O=C(CSc1nnc2ncccn12)Nc1cccc2ccccc12 | 5.09%
COc1ccc(-c2[nH]ncc2CN2CCSCC2)c(OC)c1 | 14.7%
COc1ccc(CNCC(O)(c2ccccc2)c2ccc(Cl)cc2)cc1 (stereo not shown) | -68.8%
CCCCN(C)CCNC(=O)CN1C(=O)CSc2ccc(S(=O)(=O)N3CCOCC3)cc21 | 2.2%
O=C1c2ccccc2C(=O)N1OCc1ccccc1[N+](=O)[O-] | 23.7%
COCCn1nnnc1CN1CCC(NC(=O)Nc2cccc(OC)c2)CC1 | 8.3%
Nc1nc(CCl)nc(Nc2ccccc2)n1 | 20.7%
COc1ccc(C[C@H](N)C(=O)N[C@H]2[C@@H](O)[C@H](n3cnc4c(N(C)C)ncnc43)O[C@@H]2CO)cc1.Cl | -5.25%
NNC(=O)c1c(O)c2cccc3c2n(c1=O)CCC3 | 22.4%
